In ChEMBL document CHEMBL2218924, “A broad activity screen in support of a chemogenomic map for kinase signalling research and drug discovery” (Biochem J, 2013):

Each compound was assayed against T1, Serine/threonine-protein kinase Sgk3 (Homo sapiens) (UniProt Q96BR1). Conditions: at 10 µM.
T1 sequence (whole entry): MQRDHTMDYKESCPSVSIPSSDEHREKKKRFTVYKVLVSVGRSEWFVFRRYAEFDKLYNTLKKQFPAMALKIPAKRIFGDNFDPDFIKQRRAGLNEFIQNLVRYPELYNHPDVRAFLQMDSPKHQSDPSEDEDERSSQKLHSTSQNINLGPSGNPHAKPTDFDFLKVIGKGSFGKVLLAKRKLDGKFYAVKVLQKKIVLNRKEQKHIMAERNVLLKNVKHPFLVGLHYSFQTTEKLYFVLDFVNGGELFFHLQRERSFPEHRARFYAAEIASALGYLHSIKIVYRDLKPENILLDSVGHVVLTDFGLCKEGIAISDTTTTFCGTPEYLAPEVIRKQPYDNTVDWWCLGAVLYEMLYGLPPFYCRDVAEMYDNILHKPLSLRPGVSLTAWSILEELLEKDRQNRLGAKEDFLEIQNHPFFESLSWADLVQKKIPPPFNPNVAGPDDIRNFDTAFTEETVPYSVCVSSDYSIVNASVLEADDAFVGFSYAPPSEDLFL

`Cc1cccc(-c2[nH]c(C(C)(C)C)nc2-c2ccc3c(c2)OCO3)n1` and `c1ccc(-c2n[nH]c3c2oc2ccccc23)cc1` are the same in residual activity: 98% for the first, 98% for the second.

First: COc1cc2ncnc(Nc3ccc(NC(=O)c4ccccc4)cc3)c2cc1OC
Second: COc1cc2ncnc(Nc3ccc(Oc4ccccc4)cc3)c2cc1OC
The residual activity of the first is lower: 91% for the first, 125% for the second.

Compared with `Cn1nc2c3c(cccc31)C(=O)c1ccccc1-2`, `O=C(O)c1ccc2c3c1cccc3c(=O)n1c3ccccc3nc21` is higher in residual activity: 74% for the first, 83% for the second.

Compared with `c1ccc2c(-c3ccncc3)c[nH]c2c1`, `Cn1cc(/C=C2\C(=O)Nc3ccc(S(N)(=O)=O)cc32)c2ccccc21` is higher in residual activity: 54% for the first, 86% for the second.

Going from `O=C(Nc1cccc(Nc2nccc(Nc3cccc(C(F)(F)F)c3)n2)c1)C1CC1` to `Cn1cnc2cc3c(Nc4cccc(Br)c4)ncnc3cc21`, the residual activity rises from 78% to 89%.

Compared with `CC(C)n1cnc2c(NCc3ccccc3)nc(NCCCO)nc21`, `O=C1Nc2ccccc2/C1=C1/Nc2ccccc2/C1=N\OCCC(O)CO` (centres undefined) is lower in residual activity: 76% for the first, 69% for the second.

Going from `N#CCCc1ccc2c(c1)-c1[nH]c3ccc([N+](=O)[O-])cc3c1CC(=O)N2` to `O=C1NC(=O)c2cc(Nc3ccc(F)cc3)c(Nc3ccc(F)cc3)cc21`, the residual activity rises from 78% to 96%.

Going from `Cc1cncc2cccc(S(=O)(=O)N3CCCN(C(=O)CN)C[C@H]3C)c12` to `C[C@@H](N)[C@H]1CC[C@H](C(=O)Nc2ccncc2)CC1`, the residual activity rises from 88% to 105%.

`Cc1ccc(S(=O)(=O)/C=C/C#N)cc1` and `N#CC(C#N)=C(N)/C(C#N)=C/c1ccc(O)cc1` are the same in residual activity: 81% for the first, 81% for the second.

In the case of `NC(=O)c1ccc2[nH]c(-c3ccc(Oc4ccc(Cl)cc4)cc3)nc2c1`, the residual activity is reported as 103%.
